{
  "source": "paper PMC7862700",
  "about": "“An all-to-all approach to the identification of sequence-specific readers for epigenetic DNA modifications on cytosine”",
  "assay_in_all_cases": "DAPPL (digital affinity profiling via proximity ligation, sequencing); 10 mM Tris-HCl pH 7.5, 50 mM NaCl, 1 mM DTT, 4% glycerol, room temperature, 30 min; GST-TFs on glutathione beads, 16-mer random dsDNA library, 0.1% formaldehyde crosslink after washing; high values mean tight binding",
  "settings_in_all_cases": "protein: recombinant; tags: N-terminal GST; dsDNA, one strand shown",
  "key": {"ETV1": {"target": "ETV1 (Homo sapiens, UniProt P50549 1-477)", "sequence (P50549 whole entry, the tested form may be a part)": "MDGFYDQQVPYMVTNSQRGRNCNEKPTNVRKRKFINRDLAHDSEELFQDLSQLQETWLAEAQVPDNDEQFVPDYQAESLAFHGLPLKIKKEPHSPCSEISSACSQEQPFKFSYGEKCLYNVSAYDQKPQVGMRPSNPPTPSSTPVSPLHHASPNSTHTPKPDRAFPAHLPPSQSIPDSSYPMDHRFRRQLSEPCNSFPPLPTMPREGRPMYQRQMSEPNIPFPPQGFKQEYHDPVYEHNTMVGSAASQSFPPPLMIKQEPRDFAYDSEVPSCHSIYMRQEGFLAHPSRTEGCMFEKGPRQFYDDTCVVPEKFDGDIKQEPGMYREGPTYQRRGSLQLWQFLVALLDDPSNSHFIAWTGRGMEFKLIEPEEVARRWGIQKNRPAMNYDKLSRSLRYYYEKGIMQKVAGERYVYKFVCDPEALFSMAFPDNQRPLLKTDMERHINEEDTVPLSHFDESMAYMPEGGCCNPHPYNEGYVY", "procedure,_shortened": "(§1)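 Pools of DNA-barcoded human transcription factors, expressed in yeast as GST fusions on glutathione beads and combined with a tag-only sample, were incubated with 200 nmole of a 16-mer random double-stranded DNA library. Incubation took 30 min at room temperature in Tris/NaCl/DTT/glycerol buffer and was followed by washing, 0.1% formaldehyde crosslinking, proximity ligation (BsaI/T4 ligase, 1 h, 37 °C), PCR amplification and sequencing on an Illumina NextSeq500. Binding signal is the ratio of a hexamer's read frequency for a factor to its frequency for the tag-only sample.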"}, "ERF": {"target": "T1, ERF (Homo sapiens, UniProt P50548 1-548)", "T1 sequence": "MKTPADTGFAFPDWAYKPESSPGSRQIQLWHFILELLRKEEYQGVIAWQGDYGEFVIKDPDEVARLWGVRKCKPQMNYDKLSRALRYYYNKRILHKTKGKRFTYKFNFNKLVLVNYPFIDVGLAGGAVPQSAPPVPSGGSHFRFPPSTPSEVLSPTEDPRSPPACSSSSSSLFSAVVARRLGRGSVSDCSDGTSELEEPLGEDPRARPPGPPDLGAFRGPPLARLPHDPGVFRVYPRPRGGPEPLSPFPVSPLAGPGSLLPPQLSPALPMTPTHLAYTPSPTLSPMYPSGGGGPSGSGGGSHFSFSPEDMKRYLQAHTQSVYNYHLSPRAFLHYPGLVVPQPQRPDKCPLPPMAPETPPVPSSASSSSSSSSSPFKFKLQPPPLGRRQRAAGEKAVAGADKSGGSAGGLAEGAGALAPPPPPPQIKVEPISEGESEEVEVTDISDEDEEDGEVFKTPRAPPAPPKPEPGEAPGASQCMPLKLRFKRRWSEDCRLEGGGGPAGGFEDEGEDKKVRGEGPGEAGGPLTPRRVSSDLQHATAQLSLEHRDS", "procedure,_shortened": "as §1"}, "ETV3L": {"target": "T2, ETV3L (Homo sapiens, UniProt Q6ZN32 1-361)", "T2 sequence": "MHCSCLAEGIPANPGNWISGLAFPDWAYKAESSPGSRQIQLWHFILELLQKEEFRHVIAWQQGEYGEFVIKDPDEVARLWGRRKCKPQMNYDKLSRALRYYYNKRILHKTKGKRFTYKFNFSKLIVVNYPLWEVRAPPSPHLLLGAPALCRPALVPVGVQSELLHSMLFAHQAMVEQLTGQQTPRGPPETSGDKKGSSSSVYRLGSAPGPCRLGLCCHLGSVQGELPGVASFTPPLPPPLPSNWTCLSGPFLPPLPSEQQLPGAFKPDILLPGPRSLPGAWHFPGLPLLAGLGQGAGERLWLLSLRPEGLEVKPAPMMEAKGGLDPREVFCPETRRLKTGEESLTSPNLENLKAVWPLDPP", "procedure,_shortened": "as §1"}, "ETS2": {"target": "T3, ETS2 (Homo sapiens, UniProt P15036 1-469)", "T3 sequence": "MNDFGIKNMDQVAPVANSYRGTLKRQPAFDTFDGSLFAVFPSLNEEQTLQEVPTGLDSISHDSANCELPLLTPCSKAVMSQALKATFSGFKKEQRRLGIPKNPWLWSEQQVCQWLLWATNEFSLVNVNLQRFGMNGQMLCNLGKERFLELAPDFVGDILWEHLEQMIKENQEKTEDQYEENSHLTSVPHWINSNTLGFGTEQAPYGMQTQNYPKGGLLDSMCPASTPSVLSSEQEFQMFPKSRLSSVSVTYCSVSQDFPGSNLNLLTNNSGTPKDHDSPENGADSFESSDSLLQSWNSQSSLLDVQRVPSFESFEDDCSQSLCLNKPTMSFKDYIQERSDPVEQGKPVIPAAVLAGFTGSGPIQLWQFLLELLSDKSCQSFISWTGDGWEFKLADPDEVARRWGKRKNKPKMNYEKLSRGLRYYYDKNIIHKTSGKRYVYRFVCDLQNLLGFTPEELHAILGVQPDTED", "procedure,_shortened": "as §1"}, "SPDEF": {"target": "T4, SPDEF (Homo sapiens, UniProt O95238 1-335)", "T4 sequence": "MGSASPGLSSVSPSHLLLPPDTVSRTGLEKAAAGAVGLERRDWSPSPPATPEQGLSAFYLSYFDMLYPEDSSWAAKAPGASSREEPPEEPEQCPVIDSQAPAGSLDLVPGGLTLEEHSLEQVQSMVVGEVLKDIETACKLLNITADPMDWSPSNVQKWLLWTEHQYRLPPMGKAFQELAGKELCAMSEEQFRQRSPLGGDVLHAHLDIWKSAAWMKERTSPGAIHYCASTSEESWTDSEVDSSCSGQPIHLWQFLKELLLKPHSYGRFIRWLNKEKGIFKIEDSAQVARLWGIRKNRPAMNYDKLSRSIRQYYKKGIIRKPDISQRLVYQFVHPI", "procedure,_shortened": "as §1"}, "ETV7": {"target": "T5, ETV7 (Homo sapiens, UniProt Q9Y603 1-341)", "T5 sequence": "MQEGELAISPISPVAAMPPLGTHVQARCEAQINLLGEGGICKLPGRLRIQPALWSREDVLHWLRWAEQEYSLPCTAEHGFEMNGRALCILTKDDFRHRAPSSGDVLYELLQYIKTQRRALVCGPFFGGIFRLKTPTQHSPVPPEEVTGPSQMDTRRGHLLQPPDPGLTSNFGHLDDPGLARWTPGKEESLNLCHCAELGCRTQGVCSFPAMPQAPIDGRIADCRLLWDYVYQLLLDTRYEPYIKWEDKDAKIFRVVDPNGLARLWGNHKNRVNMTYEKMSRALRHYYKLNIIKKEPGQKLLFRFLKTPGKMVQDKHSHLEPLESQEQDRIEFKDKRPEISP", "procedure,_shortened": "as §1"}, "ELF5": {"target": "T6, ELF5 (Homo sapiens, UniProt Q9UKW6-2 1-255)", "T6 sequence": "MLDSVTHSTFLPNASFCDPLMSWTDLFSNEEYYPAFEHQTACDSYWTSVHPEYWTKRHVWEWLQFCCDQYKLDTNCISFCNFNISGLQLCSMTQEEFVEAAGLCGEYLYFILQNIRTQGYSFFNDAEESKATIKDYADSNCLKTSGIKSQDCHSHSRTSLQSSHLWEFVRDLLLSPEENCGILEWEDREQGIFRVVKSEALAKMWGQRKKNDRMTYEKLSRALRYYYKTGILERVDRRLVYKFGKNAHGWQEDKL", "procedure,_shortened": "as §1"}, "ETV3": {"target": "T7, ETV3 (Homo sapiens, UniProt P41162-2 1-143)", "T7 sequence": "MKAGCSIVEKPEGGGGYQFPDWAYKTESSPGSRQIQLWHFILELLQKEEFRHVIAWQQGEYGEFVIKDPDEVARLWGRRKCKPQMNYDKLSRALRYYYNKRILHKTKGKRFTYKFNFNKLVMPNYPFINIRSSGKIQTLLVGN", "procedure,_shortened": "as §1"}, "ETV6": {"target": "ETV6 (Homo sapiens, UniProt P41212 1-452)", "sequence (P41212 whole entry)": "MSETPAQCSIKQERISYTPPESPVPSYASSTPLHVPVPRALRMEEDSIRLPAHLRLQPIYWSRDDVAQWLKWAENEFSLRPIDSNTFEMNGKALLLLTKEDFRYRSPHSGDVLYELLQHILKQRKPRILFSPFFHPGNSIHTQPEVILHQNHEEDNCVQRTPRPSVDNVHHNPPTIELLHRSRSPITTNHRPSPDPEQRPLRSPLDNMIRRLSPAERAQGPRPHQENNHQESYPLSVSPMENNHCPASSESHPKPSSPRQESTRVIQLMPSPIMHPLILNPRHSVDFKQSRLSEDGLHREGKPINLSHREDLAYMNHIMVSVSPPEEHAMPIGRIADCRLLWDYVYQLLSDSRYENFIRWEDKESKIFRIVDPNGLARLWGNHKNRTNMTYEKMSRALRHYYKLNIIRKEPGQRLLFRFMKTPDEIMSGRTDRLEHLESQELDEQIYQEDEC", "procedure,_shortened": "as §1"}},
  "data": [
    {"sequence": "GGCTCT", "values": [
      {"measurement": "binding signal", "setting": "ETV1", "value": "1.42 fold enrichment (6-mer frequency, TF over GST control)"},
      {"measurement": "binding signal", "setting": "ERF", "value": "1.36 fold enrichment (6-mer frequency, TF over GST control)"},
      {"measurement": "binding signal", "setting": "ETV3L", "value": "1.34 fold enrichment (6-mer frequency, TF over GST control)"},
      {"measurement": "binding signal", "setting": "ETS2", "value": "1.2 fold enrichment (6-mer frequency, TF over GST control)"},
      {"measurement": "binding signal", "setting": "SPDEF", "value": "1.13 fold enrichment (6-mer frequency, TF over GST control)"},
      {"measurement": "binding signal", "setting": "ETV7", "value": "1.44 fold enrichment (6-mer frequency, TF over GST control)"},
      {"measurement": "binding signal", "setting": "ELF5", "value": "1.15 fold enrichment (6-mer frequency, TF over GST control)"},
      {"measurement": "binding signal", "setting": "ETV3", "value": "1.34 fold enrichment (6-mer frequency, TF over GST control)"},
      {"measurement": "binding signal", "setting": "ETV6", "value": "1.3 fold enrichment (6-mer frequency, TF over GST control)"}
    ]}
  ]
}
